This is an account of results in PubChem BioAssay (NCATS).

Calls of active or inactive are those of the source. No rule for the calls is given here.
Potency is read from the fitted curve at half-maximal effect.

This assay has as its system HIV-1 nucleocapsid protein NCp7 (binding to TG oligonucleotide). Nature of the assay: HIV Nucleocapsid (AID 346).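 Also: potency is for inhibitors that block NC binding and lower polarization.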 The conditions noted are these: HIV-1 NC / fluorescein-TGTGTGTG probe, fluorescence polarization. The method in brief:
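Inhibition of nucleocapsid binding to single-stranded 5'-TGTGTGTG probe (10 nM) was measured by fluorescence polarization after 1 hr at room temperature with 100 nM protein under high-salt, zinc-containing, reducing conditions.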
Regarding `COc1cccc(-c2nc(NCc3ccccc3OC)c3ccccc3n2)c1`, the Potency was > 20 µM (inactive). As for `Cn1cccc1C(=O)N1CCC2(CC1)CCN(c1ccc(-c3ccccc3)cc1)CC2`, the figure is > 20 µM (inactive). Next, `COc1cccc(-c2ccc3ncnc(N(C)C)c3c2)c1`: > 20 µM (inactive); `COc1ccc(C(=O)N2CCC3(CCN(Cc4cc(C(F)(F)F)cc(C(F)(F)F)c4)CC3)CC2)cc1`: > 20 µM (inactive); `Cc1noc(C)c1C(=O)N1CCC2(CC1)CN(C(=O)Nc1cccc(F)c1)C2`: > 20 µM (inactive). Next, `CNc1ncncc1-c1ccccc1CN(C)C`: > 20 µM (inactive).

Regarding `FC(F)(F)c1ccccc1-c1ccc2ncnc(N3CCOCC3)c2c1`, the Potency is > 20 µM (inactive). With `Cn1cc(-c2nc3cnc(Oc4ccccc4)nc3n(Cc3cccs3)c2=O)c2ccccc21`, the Potency was > 20 µM (inactive). As to `O=C(c1cnccn1)N1CCC2(CCCN(c3ccccc3)C2)CC1`, the Potency is > 20 µM (inactive). Consider `COCC(=O)N1CCC2(CCCN(Cc3nccs3)C2)CC1`, for which the Potency was > 20 µM (inactive). For `c1nc(N2CCNCC2)c2cc(-c3ccoc3)ccc2n1`, the Potency is > 20 µM (inactive).

Consider `COCC(=O)N1CCC2(CCCN(C(=O)Nc3cccc(C#N)c3)C2)CC1`, for which the Potency is > 20 µM (inactive). Regarding `CCNc1ncc2nc(-c3cc(F)cc(F)c3)c(=O)n(CCC#N)c2n1`, the Potency was 19.8 µM (inactive).

For `O=C(c1csnn1)N1CCC2(CC1)CCN(C(c1ccccc1)c1ccccc1)CC2`, the Potency is > 20 µM (inactive).

On to `O=C(c1csnn1)N1CCC2(CC1)CCN(c1ncccn1)CC2`, for which the Potency is > 20 µM (inactive). `CN1CCN(c2ncnc3ccc(-c4ccccc4C#N)cc23)CC1`: the Potency was > 20 µM (inactive). For `FC(F)(F)c1ccccc1-c1nc(NC2CCNCC2)c2ccccc2n1`, the Potency was > 20 µM (inactive).

For `O=c1c(-c2ccc(F)cc2)nc2cnc(Oc3ccccc3)nc2n1C1CC1`, the Potency is > 20 µM (inactive). Regarding `O=C(Nc1cccc(F)c1)N1CC2(CCN(S(=O)(=O)c3ccccc3)CC2)C1`, the Potency is > 20 µM (inactive). Take `COc1ccccc1CN1CC2(CCN(S(C)(=O)=O)CC2)C1`: the Potency was > 20 µM (inactive). Next, `COc1ccc(NC(=O)N2CCC3(CC2)CCN(C(=O)c2ccncc2)CC3)cc1`: > 20 µM (inactive); `c1nc(NC2CC2)c2cc(-c3ccoc3)ccc2n1`: > 20 µM (inactive). As to `COc1cccc(Cn2c(=O)c(CCc3ccccc3)nc3cnc(N4CCNCC4)nc32)c1`, the Potency was > 20 µM (inactive). As to `COc1ccccc1-c1cc(NCc2cccs2)ncn1`, the Potency is > 20 µM (inactive).

Consider `Cc1noc(C)c1-c1ccc2ncnc(NCCN3CCOCC3)c2c1`, for which the Potency was > 20 µM (inactive). Regarding `CN(C)c1ccc(-c2ccc3ncnc(-n4ccnc4)c3c2)cc1`, the Potency was > 20 µM (inactive). As for `Cc1nc2cnc(N3CCNCC3)nc2n(CCc2ccccc2)c1=O`, the figure is > 4 µM (inactive); as for `COCCn1c(=O)c(-c2ccccc2)nc2cnc(Nc3ccccc3)nc21`, > 20 µM (inactive). `COCCn1c(=O)cnc2cnc(Nc3cccc(OC)c3)nc21`: the Potency is > 20 µM (inactive).

Turning to `COCCNc1ccnc(-c2ccccc2C(F)(F)F)n1`, the Potency was > 20 µM (inactive). As for `O=C(c1csnn1)N1CCC2(CCCN(c3ccccc3)C2)CC1`, the figure is > 20 µM (inactive); as for `COc1cccc(-c2cc(NCc3ccccc3OC)ncn2)c1`, > 20 µM (inactive); as for `COCC(=O)N1CCC2(CC1)CCN(C(=O)Nc1cccc(F)c1)CC2`, > 20 µM (inactive). As for `COCCn1c(=O)c(-c2ccc(F)cc2)nc2cncnc21`, the figure is > 20 µM (inactive); as for `CN1CCN(c2cc(-c3ccc(N(C)C)cc3)ncn2)CC1`, > 20 µM (inactive). Next, `Fc1ccc(Nc2ccnc(-c3ccc4c(c3)OCO4)n2)cc1`: > 20 µM (inactive); `COc1ncc2nc(-c3ccc(Cl)cc3)c(=O)n(CCC#N)c2n1`: > 20 µM (inactive); `CN(Cc1ccco1)c1ncnc2ccc(-c3cccc(NS(C)(=O)=O)c3)cc12`: > 20 µM (inactive). `CN(C)c1ncc2nc(-c3ccc(F)cc3)c(=O)n(C[C@H]3CCCO3)c2n1`: the Potency was > 20 µM (inactive).

In the case of `COc1ccc(Oc2ncc3nc(C)c(=O)n(CCc4ccccc4)c3n2)cc1`, the Potency is > 20 µM (inactive).
